Measurements reported in PubChem BioAssay AID743185 (Broad Institute, 2013).
Calls of active or inactive are those of the source.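 The calls were made as follows: active = ATP loss in HepG2 cells with fitted half-maximal concentration at most twice the top tested dose; inconclusive = flat curve showing moderate loss, or a poor fit; inactive = opposite effect, flat near zero, or weaker potency.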

Assay: HepG2 cell cytotoxicity, dose response, cytotoxicity control, luminescence, dry powder, set 5 (AID 743185)
Conditions: HepG2 viability, ATP luminescence (CellTiter-Glo), 72 h; series mostly up to 26 µM

SMILES | outcome
O=C(N/N=C/c1c[nH]c2ccccc12)c1cccs1 | inactive
CSc1ccc(/C=N/NC(=O)c2ccc3nc[nH]c3c2)cc1 | inactive
